Experimental findings from PubChem BioAssay AID463173 (ICCB-Longwood Screening Facility, Harvard Medical School, 2010) are described below.

The whole screen tested about 52,000 compounds, of which about 4,300 (8.3%) were called active. The sample holds actives, similar compounds and a random draw of the others, so the mix is not that of the screen. Cut-off read from the data, not from the text of the source: active = survival mostly below about 52% (no sharp cut-off); inactive = mostly above about 56%.

For the assay, the system named is DeltatarO mutant. Put plainly: growth inhibition of S. aureus wild type versus tarO mutant, primary screen, teichoic acid synthesis inhibitors, RN4220, OD600 (AID 463173). Conditions: OD600, 18 h, stronger effect = lower value, screened at 18.75 µg/mL (by protocol).
Consider `CCOc1ccc(NC(=O)c2cnn(-c3ccccc3)c2-n2cccc2)cc1`, for which the survival is 71% (inactive).

Turning to `Cn1nc(C(=O)NCc2ccccc2)c2c1-c1ccccc1S(=O)(=O)C2`, the survival was 85% (inactive).

For the molecule `Cc1ccc(-c2c(C(=O)N(C)Cc3ccccc3)oc(=O)c3ccccc23)cc1`, the survival was 24% (active).

Consider `CC(C)(C)c1ccc(C(=O)N2CCN(CCc3ccccn3)CC2)cc1`, for which the survival is 45% (inactive).

For `CC(=O)N1CCN(c2ccccc2N)CC1`, the survival is 93% (inactive).

Consider `COC(=O)c1ccc(NC(=O)c2nn(C)c3c2CS(=O)(=O)c2ccccc2-3)cc1`, for which the survival is 81% (inactive).

Take `Cc1ccc(Cl)cc1N1CCN(C(=O)C(C)n2ncn3cccc3c2=O)CC1` (centres undefined): the survival was 66% (inactive).

As for `COC(=O)c1ccccc1NC(=O)c1ncoc1-c1ccco1`, the survival was 62% (inactive).

For the molecule `O=C(Nc1nnc(S(=O)(=O)N2CCCCCC2)s1)c1ccccc1Br`, the survival was 43% (active).

Regarding `CC(=O)Nc1ccc(NS(=O)(=O)c2cc(Br)cc3c2N(C(=O)C2CC2)CC3)cc1`, the survival was 74% (inactive).

Consider `COc1ccc(NC(=O)CCc2c(C)nc3c(c2C)c(=O)n(C)c(=O)n3C)c(OC)c1`, for which the survival was 100% (inactive).

For `O=C(CSc1cn(CC(=O)N2CCCCC2)c2ccccc12)Nc1ccccc1F`, the survival was 70% (active).

With `COc1cccc(N2CCN(S(=O)(=O)c3ccc(-c4ccno4)cc3OC)CC2)c1`, the survival was 64% (inactive).

For `CCOc1cc(C2c3c(oc4cc(C)cc(C)c4c3=O)C(=O)N2CCO)ccc1O` (centres undefined), the survival is 68% (inactive).

Consider `COC(=O)C(Cc1c[nH]c2ccccc12)NC(=O)COc1ccc(Cl)cc1Cl` (centres undefined), for which the survival is 46% (inactive).

With `Cc1ccc(NC(=O)c2c(NC(=O)c3ccccc3)sc3c2CCC3)cc1`, the survival was 76% (inactive).

For `Cc1ccc(NS(=O)(=O)c2ccc3c(c2)NC(=O)C(C)C(=O)N3)cc1F` (centres undefined), the survival is 69% (inactive).

Consider `Cc1ccc(C)c(N2CCN(C(=O)CN3C(=O)COc4ccc(S(=O)(=O)N5CCCC5)cc43)CC2)c1`, for which the survival was 85% (inactive).

Regarding `Cc1cccc(CNC(=O)Cn2c(-c3cccs3)cc3ccccc32)c1`, the survival was 116% (inactive).

On to `COc1ccc(C(=O)CC2(O)C(=O)N(Cc3cccc(C(F)(F)F)c3)c3ccccc32)cc1` (centres undefined), for which the survival was 33% (active).

In the case of `CC(C)NC(=O)C1CC(c2ccc(Cl)cc2)=NO1` (centres undefined), the survival is 84% (inactive).

Regarding `COc1cccc(C(=O)N2c3nc(-c4ccco4)nn3C3(CCCCC3)[C@@H]3CCCC[C@@H]32)c1`, the survival is 95% (inactive).

For `Cc1cc(C)cc(Nc2cc(-c3ccccc3)nc(C)n2)c1`, the survival is 8% (active).

Take `COc1ccc(-c2noc(-c3ccc(N4CCCCC4)c([N+](=O)[O-])c3)n2)cc1`: the survival was 37% (active).

`CCn1c(CN2CCC(C)CC2)nc2cc(NC(=O)COc3ccc([N+](=O)[O-])cc3)ccc21`: the survival is 82% (inactive).

In the case of `Cc1ccc2c(c1)sc1nc(=O)n(-c3ccc(Cl)cc3)c(=O)n12`, the survival was 59% (inactive).

As for `Cc1c(Cl)cccc1NC(=O)CSc1nc(=O)[nH]c2c1CCC2`, the survival was 93% (inactive).

Turning to `COc1ccccc1C1c2c(-c3ccc(Cl)cc3)n[nH]c2C(=O)N1c1ccc(C)cc1` (centres undefined), the survival was 79% (inactive).

In the case of `Cc1ccc(Cl)cc1N1CCN(C(=O)CCCCCn2c(=O)[nH]c3ccccc3c2=O)CC1`, the survival was 78% (inactive).

For the molecule `Cc1ccc(OCCSc2nc3ccccc3n2CC(=O)N2CCOCC2)c(C)c1`, the survival was 93% (inactive).

Take `Cc1cc(C)cc(NC(=O)CSc2nc3ncccc3[nH]2)c1`: the survival is 76% (inactive).

As for `C/C=C1\NC(=S)N(Cc2ccccc2)C1=O`, the survival was 84% (inactive).

In the case of `COc1cc(C)ccc1OCCn1c(-c2ccc(Cl)cc2)nc2ccccc2c1=O`, the survival was 62% (inactive).

`Cc1ccc(-n2c(=O)[nH]c3cc(C(=O)NCc4ccccc4)ccc3c2=O)cc1`: the survival is 102% (inactive).

In the case of `CCOC(=O)c1ccc(NC(=O)C(C)N(c2ccc(OCC)cc2)S(C)(=O)=O)cc1` (centres undefined), the survival was 62% (inactive).

As for `Cc1ccc(Nc2nc(C(=O)N3CCC(C)CC3)cs2)cc1`, the survival is 91% (inactive).

`Cc1ccc(CN(C(=O)COc2cccc([N+](=O)[O-])c2)c2ccccn2)o1`: the survival was 62% (inactive).

In the case of `CC1=C(C(=O)Nc2ccc(C)cc2C)C(c2ccc([N+](=O)[O-])cc2)n2ncc(C(=O)Nc3ccc(F)cc3)c2N1` (centres undefined), the survival was 101% (inactive).

Turning to `CCC12CN3CC(C)(CN(C1)C3c1ccc(O)cc1O)C2=O` (centres undefined), the survival is 78% (inactive).

As to `Cc1ccc(C)c(N2CCN(C(=O)Cn3cnc4sc(C)c(S(=O)(=O)N5CCN(c6ncccn6)CC5)c4c3=O)CC2)c1`, the survival was 67% (inactive).

For the molecule `CCOc1cc(C2C(C(=O)OC)=C(C)NC3=C2C(=O)c2ccccc23)cc(Br)c1OCC` (centres undefined), the survival was 47% (inactive).

For `Cc1ccc(CNC(=O)CSCc2nc(-c3ccc(Cl)cc3)oc2C)cc1`, the survival was 66% (inactive).

As for `COC(=O)c1ccc(NC(=O)CSc2nc3cc4ccccc4cc3[nH]2)cc1`, the survival is 65% (inactive).

As for `Cc1ccc(-c2nn3c(=O)cc(CN4CCN(C(=O)/C=C/c5ccccc5)CC4)nc3s2)cc1`, the survival was 68% (inactive).

For `COc1ccc(-c2cc(C(=O)NCc3ccc(F)cc3)c3c(-c4ccc(F)cc4)[nH]nc3n2)cc1OC`, the survival is 72% (inactive).

`S=C(NC12CC3CC(CC(C3)C1)C2)N1CCOCC1`: the survival is 98% (inactive).

For the molecule `O=S(=O)(NCc1csc(-c2ccccc2)n1)c1ccccc1`, the survival was 70% (inactive).

As for `Cc1ccccc1OCc1nc2ccccc2n1Cc1ccccc1Cl`, the survival is 0% (active).

As to `Cc1cc(C)c2c(=O)cc(CSCC(=O)Nc3ccccc3Cl)[nH]c2c1`, the survival is 90% (inactive).

Turning to `Cc1ccc(NC(=O)c2ccco2)c(OCc2cc(=O)n3cc(C)sc3n2)c1`, the survival is 102% (inactive).

With `COCCCNc1nc2c(-c3ccccc3)nnn2c2ccccc12`, the survival was 78% (inactive).

With `CCOC(=O)c1ccc(NC(=O)c2c(NCc3sccc3C)sc3c2CCCCC3)cc1`, the survival was 78% (inactive).

With `O=C(c1ccc2c(c1)N(Cc1ccc(Cl)cc1)C(=O)c1ccccc1S2(=O)=O)N1CCCCCC1`, the survival is 64% (inactive).

With `O=C(Cn1c(=O)nc(-c2ccccc2)c2ccccc21)Nc1cccc(C(F)(F)F)c1`, the survival was 104% (inactive).

Turning to `O=S1(=O)CCC(NNC(=S)Nc2ccccc2)C1` (centres undefined), the survival was 100% (inactive).

On to `COc1ccc(Br)cc1CNC(=O)CCC(=O)N1CCSc2ccccc21`, for which the survival was 41% (active).

`COc1ccccc1CNC(=O)c1cccn1-c1nnc(N2CCCCC2)s1`: the survival was 37% (active).

On to `C#CCn1c(/C=C/c2ccc(Cl)cc2)nc2ccccc21`, for which the survival is 10% (active).

`Cc1cc(N2CCCCC2)nc2ccc(NC(=O)CCC(=O)N3CCN(c4ccccc4)CC3)cc12`: the survival was 62% (inactive).

As for `CCCNC(=O)C1CCN(Cc2cc3ccccc3n2Cc2ccccc2)CC1`, the survival was 87% (inactive).

For the molecule `O=C1CN=C(Nc2ccccc2Cl)N1Cc1ccccc1`, the survival was 110% (inactive).

`CCCC(=O)C1=C(c2cccc(OC)c2)N(C(=O)CCC)n2c(C)nnc2S1`: the survival is 85% (inactive).

For the molecule `COc1ccc(CNC(=O)c2cc3oc4ccccc4c3n2C)cc1OC`, the survival was 43% (active).

Regarding `CC(C)(C)C1CCc2nc(NC(=O)COc3ccc(F)cc3)sc2C1` (centres undefined), the survival is 115% (inactive).

With `CNC(=O)c1ccc2nc(Cc3ccccc3)oc2c1`, the survival is 37% (active).

`Cc1ccc(NC(=O)c2nc(S(C)(=O)=O)ncc2N(Cc2ccco2)Cc2cccs2)cc1C`: the survival was 40% (active).

As for `CCN1CCN(Cc2c(C)[nH]c3c(C)cc(C)cc3c2=O)CC1`, the survival is 59% (inactive).

Consider `CCCC1=Nc2cc(C(=O)NC3CCCC3)ccc2Sc2ccc(C)cc21`, for which the survival was 46% (active).

Turning to `O=C(NCc1ccccc1Cl)C1CCCN(S(=O)(=O)c2cccc3nsnc23)C1` (centres undefined), the survival is 91% (inactive).

For the molecule `CCN1CCN(c2nc3c(S(=O)(=O)c4ccc(C)cc4)nnn3c3ccsc23)CC1`, the survival is 65% (inactive).

As to `Oc1ccccc1-c1nc(/C=C/c2ccc(F)cc2)no1`, the survival is 79% (inactive).

`Cc1ccc(NC(=O)c2c(C(=O)Nc3ccccc3)sc3nc(C)cc(=O)n23)cc1`: the survival was 59% (inactive).

Consider `CCN1CCN(CCCNC(=O)c2ccc3c(c2)sc2nc(-c4ccc(C)cc4)cn23)CC1`, for which the survival is 26% (active).

Regarding `O=C(CN1C(=O)c2cccc3cccc1c23)Nc1ccccc1Br`, the survival was 63% (inactive).

`CN(C)C(=O)c1c(NC(=O)c2ccccc2F)sc2c1CCCC2`: the survival was 76% (inactive).

Take `Cn1cnc2c(=O)oc3ccc(S(=O)(=O)N4CCN(c5cccc(C(F)(F)F)c5)CC4)cc3c21`: the survival was 108% (inactive).

For the molecule `COc1ccccc1CNc1ccc(-c2nc(-c3ccccc3C)no2)cc1[N+](=O)[O-]`, the survival was 91% (inactive).

Turning to `CCOC(=O)c1ccc(NC(=O)c2cn(-c3ccccc3)nc2-c2ccc(Br)cc2)cc1`, the survival is 70% (inactive).

Take `CCCCc1nn2c(C)c(-c3ccc(OCC)cc3)nc2s1`: the survival was 103% (inactive).

As to `Cc1noc2ncnc(N3CCN(c4cccc(C(F)(F)F)c4)CC3)c12`, the survival was 71% (inactive).

As to `CCCN(CCC)CCCNC(=O)c1sc2nc3n(c(=O)c2c1C)CCC3`, the survival is 79% (inactive).

Consider `N#C/C(=C\c1ccc(-c2ccc(C(=O)O)cc2)o1)C(=O)Nc1ccccc1C(=O)O`, for which the survival is 60% (inactive).

`O=C(Nc1ccc(S(=O)(=O)N2CCCCC2)cc1)C1CCCCC1`: the survival was 97% (inactive).

For the molecule `CCOC(=O)CNC(=O)N1[C@H](c2cccs2)[C@@H](C)C(=O)[C@@H](C)[C@@H]1c1cccs1`, the survival is 55% (active).

In the case of `COc1ccc(OC(=O)CSc2nnc(-c3ccc(F)cc3)o2)cc1`, the survival is 109% (inactive).

On to `N/N=C1\C(=N/O)CCc2nonc21`, for which the survival is 95% (inactive).

Take `CC1CCN(C(=O)Cn2c(SCC(=O)Nc3ccc(F)cc3)nc3ccccc32)CC1`: the survival was 96% (inactive).

In the case of `CCOC(=O)CSc1nc2sc3c(c2c(=O)n1Cc1ccccc1)CC(C(C)C)OC3` (centres undefined), the survival is 74% (inactive).

`CC1=C(c2ccc(C(C)C)cc2)S(=O)(=O)N=C1N1CCC(C(=O)NCc2ccccc2)CC1`: the survival is -1% (active).
